Rows were chosen to be rich in hits. Some 6.3% of all compounds tested hit in one or more screens of this group.
Abs 340nm: compounds absorbing at 340 nm; compound absorbance at 340 nm, fold over control; fold change at 10 µM; 65,000 tested, under 10 active;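 active = at 10 µM dose, initial 340 nm absorbance at least 2 fold that of control wells; inactive = change under 2 fold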;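 note: initial absorbance extrapolated from kinetic A340 decline of NADH oxidation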
Spn PMK inh: blocks S. pneumoniae phosphomevalonate kinase; purified PMK, PK/LDH-coupled NADH absorbance 340 nm; inhibition, % at 10 µM; 65,000 tested, 0.49% active;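 active = top-ranked compounds by inhibition in the single 10 µM screen, taking a fixed number of the strongest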
MK inhibit: S. pneumoniae mevalonate kinase inhibition. 65,000 tested, 0.48% active. purified MK, PK/LDH-coupled NADH absorbance 340 nm. AID 555. inhibition, % at 10 µM;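 active = ranked among the strongest by inhibition in the single 10 µM screen, a fixed top-ranked set picked for dose follow-up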
NADH enzymes: blocks coupling enzymes of NAD/NADH assays | coupled PK/LDH NADH assays, four targets | IC50, µM (highest dose often 10 µM) | 65,000 tested, 0.02% active | AID 774;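 active = single-dose screening hits from any of four coupled enzyme assays that gave an IC50 when retested across doses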;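 note: the DPM-DC format reads NADH fluorescence rather than 340 nm absorbance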
Fluor 339 460: intrinsic fluorescence of library compounds, ex339/em460 – biochemical, MLSMR library, data from DPM-DC assay, artefact control, profiling panel | compound autofluorescence, ex339/em460 nm, NADH buffer; active compounds read high; 1 = no-compound wells, NADH background | fluorescence fold increase at 10 µM | 65,000 tested, 5.5% active;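 active = at 10 µM, mean starting fluorescence two-fold or more over control wells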;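 note: signal is the first read of a kinetic run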
DPM-DC inhibit: blocks S. pneumoniae diphosphomevalonate decarboxylase; AID 556; calls only at 10 µM; 65,000 tested, 0.49% active; purified DPM-DC, PK/LDH coupled NADH fluorescence;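 active = the 320 compounds with the highest percent inhibition in the single-dose primary screen, excluding strongly autofluorescent ones, cut at about 32% in these data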;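 note: kinetic rate of NADH fluorescence loss reporting ADP formed by the decarboxylase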
Hits are given with their value; i = inactive; nt = not tested or not shown; + = active, no number.

SMILES | Abs 340nm | Spn PMK inh | MK inhibit | NADH enzymes | Fluor 339 460 | DPM-DC inhibit
COc1ccc(C2NC(=O)NC3=C2CCc2ccccc23)cc1 (configuration not stated) | i | i | i | i | 3.8 | nt
Cc1cc(-c2ccccc2)n2ncc(C#N)c2n1 | i | i | i | i | 2.1 | nt
C/C(O)=c1/ccc2cccc3nc(C)nc1c23 | i | i | i | i | 3.02 | i
CC(C)Cc1nc(N2CCN(C(=O)c3ccco3)CC2)c(C#N)c2c1CCC2 | i | i | i | i | i | i
O=C1c2ccccc2C(=O)N1n1c(=O)[nH]c2ccccc2c1=O | i | i | i | i | i | i
COc1ccccc1-c1cn(S(=O)(=O)c2ccc(F)cc2)nc1N | i | i | i | i | i | i
CCOC(=O)C1CCN(C(=O)Nc2ccc3nc(C)c(C)nc3c2)CC1 | i | i | i | i | 2.92 | nt
COc1ccccc1NC(=O)NCCCN1CCN(c2cccc(Cl)c2)CC1 | i | i | i | i | i | i
CCCC(=O)Nc1cc(-c2cn3cccnc3n2)ccc1OC | i | i | i | i | 4.5 | nt
O=C1c2cccc3cccc(c23)C(=O)N1c1nncs1 | i | i | i | i | i | i
Cc1cccn2c(=O)c3cc(C#N)c(=O)n(-c4c(C)n(C)n(-c5ccccc5)c4=O)c3nc12 | i | i | i | i | i | i
Cc1ccc(NC(=O)c2oc3ccc(S(=O)(=O)N4CCOCC4)cc3c2C)cc1C | i | i | i | i | 3.12 | nt
CCCCCC(=O)N1CC2(CC)CN(C(=O)CCCCC)CC(CC)(C1)C2=O | i | i | i | i | i | i
COCCn1nnnc1CN1CCC(Cc2ccccc2)CC1 | i | i | i | i | i | i
CN1CCN(c2nc3c(c(=O)n(C)c(=O)n3C)n2Cc2cccc3ccccc23)CC1 | i | i | + | i | i | i
CCOc1ccc2[nH]c(=O)c(CN(Cc3cccs3)Cc3nnnn3C(C)(C)CC)cc2c1 | i | i | i | i | 2.6 | i
CN(C)c1nc2c(c(=O)[nH]c(=O)n2C)n1Cc1ccccc1Br | i | i | i | i | i | i
O=C(c1ccc(F)cc1)N1CCC(N2CCCCCC2)CC1 | i | i | 78.0 | i | i | +
COc1cc(CN2CCC(C(=O)N3CCCC(C)C3)CC2)cc(Br)c1O (configuration not stated) | i | i | i | i | i | i
c1cncc(C(c2nnnn2C2CCCC2)N2CCCC2)c1 (configuration not stated) | i | 25 | i | i | i | i
CCOC(=O)C1C(C)N=C2SCC(=O)N2C1c1cccc(Br)c1 (configuration not stated) | i | i | i | i | i | i
COc1ccc(Oc2coc3c(CN(C)C)c(O)ccc3c2=O)cc1 | i | i | i | i | 2.26 | nt
CCN(CC)CCOc1cc2c(nn1)Oc1ccccc1N2C | i | i | i | i | 3.81 | nt
COc1ccc(Nc2oc(-c3cccs3)nc2C#N)cc1 | i | i | i | i | i | i
Cc1cccn2c(=O)c3cc(C(=O)NCc4ccco4)c(=N)n(C(C)C)c3nc12 | i | i | i | i | 2.27 | nt
SMILES | Abs 340nm | Spn PMK inh | MK inhibit | NADH enzymes | Fluor 339 460 | DPM-DC inhibit
Cc1ccc(-c2csc3nnc(SCC(=O)N4CCN(Cc5ccccc5)CC4)n23)cc1 | i | i | i | i | i | i
COc1ccc2[nH]c(=O)c(CN(Cc3cccs3)Cc3nnnn3C(C)(C)C)cc2c1 | i | i | i | i | i | i
COc1ccc(OC)c2c(C)cc(N3CCN(C(=O)c4ccc(F)cc4)CC3)nc12 | i | i | i | i | 2.94 | i
O=C(NCC1CCCO1)C1CC(=O)N(C2CCCCCC2)C1 (configuration not stated) | i | 27 | i | i | i | i
CCOc1cc(NC(=O)C2CC2)c(OCC)cc1NC(=O)c1cccnc1 | i | i | i | i | i | i
CCCN1C(=O)c2ccccc2NC1c1ccc(OC)cc1OC (configuration not stated) | i | i | i | i | 5.1 | nt
CCOc1cc(C2Nc3ccccc3C(=O)N2c2ccccc2)ccc1O (configuration not stated) | i | i | i | i | 3.6 | nt
Cc1cc(N)c(-n2cc3c(=O)n(C)c(=O)n(C)c3c2)cc1C | i | i | i | i | 2.7 | i
CC1CC(C)CN(c2oc(-c3ccccc3Cl)nc2C#N)C1 (configuration not stated) | i | i | i | i | 3.22 | nt
Cc1ccc(C2Nc3ccccc3C(=O)N2Cc2ccco2)cc1 (configuration not stated) | i | i | i | i | 4 | nt
CC(=O)N=c1c(C#N)cc2c(=O)n3cccc(C)c3nc2n1CC(C)C | i | i | i | i | 3.86 | nt
Cn1c(SCC(=O)Nc2ccc(N3CCOCC3)c(Cl)c2)nnc1-c1ccccc1 | i | i | i | i | i | i
O=C(CC1Sc2ncnn2C1=O)Nc1ccc(Br)cc1 (configuration not stated) | i | i | i | i | i | i
Cc1cc2nn(-c3cccc4ccccc34)nc2cc1N | i | i | i | i | 3.6 | nt
CCn1cc(Cl)c(C(=O)Nc2nc3ccccc3n2CCN2CCCCC2)n1 | i | i | i | i | i | i
CC(=O)Nc1nc(CC(C)C)cc(-c2ccco2)c1C#N | i | i | i | i | 2.3 | nt
CCOC(=O)Nc1c(O)ccc2oc(C)c(-c3ccccc3)c12 | i | i | i | i | i | i
CN(C)c1ccc(-c2nn3c(-c4ccncc4)nnc3s2)cc1 | i | i | i | i | i | i
CC1=C(C(=O)OCC2CCCO2)C(c2ccncc2)C2=C(CCCC2=O)N1 (configuration not stated) | i | i | i | i | i | +
O=C(c1ccc(C(=O)N2CCOCC2)nc1)N1CCOCC1 | i | i | i | i | i | i
Cn1c(=O)c2c(nc(N3CCOCC3)n2C)n(C)c1=O | i | 26 | i | i | i | i
O=C(Nc1nc2c(ccc3ccccc32)s1)c1ccco1 | i | i | i | i | 2.8 | i
COC(=O)C1=C(C)NC(C)=C(C(=O)OC)C1c1ccc(NC(C)=O)cc1 | i | i | i | i | 2.1 | i
Cc1cc(C)n(-c2ncnc3sc4c(c23)CCCC4)n1 | i | i | i | i | 2.3 | i
O=c1nc(-c2ccccc2)c2cc(Cl)ccc2[nH]1 | i | i | i | i | 3.1 | i
SMILES | Abs 340nm | Spn PMK inh | MK inhibit | NADH enzymes | Fluor 339 460 | DPM-DC inhibit
O=C(NCc1cccnc1)c1cnn2ccccc12 | i | i | i | i | i | i
COc1cc(=O)n(C)c2cc(N(C)C)ccc12 | i | i | i | i | 4 | nt
CC1(C)CC(=O)c2cc(OCC(=O)O)ccc2O1 | i | i | i | i | 4.8 | nt
CCOC(=O)C1=C(N)OC2=C(C(=O)CCC2)C1c1cccnc1 (configuration not stated) | i | i | i | i | i | i
CCOC(=O)c1[nH]c2ccc(OC)cc2c1NC(=O)CN1CCN(c2ccccn2)CC1 | i | i | i | i | i | +
Cc1nc2c(c(=O)n1CC1CCCO1)c1nc3ccccc3nc1n2CCC(C)C (configuration not stated) | i | i | i | i | 2.3 | nt
CCOc1ccc2[nH]c(=O)c(CN(CCN3CCOCC3)Cc3nnnn3C(C)(C)CC)cc2c1 | i | i | i | i | 2.6 | i
Cc1cc(C)n2cc(CSc3nnnn3-c3ccccc3C)nc2n1 | i | i | i | i | 2.15 | i

High-throughput results as filed in PubChem BioAssay.
